For part of these data: Potency and affinity values are given separately.
Experiments:
Design in all cases: scale not given: direction of the effect not stated beside the values
[1] = molecular target: Protein translocase subunit SecA (Escherichia coli (strain K12)) (UniProt P10408); experiment: Assay to Identify E. coli SecA ATPase Inhibitors; type: functional; details: 30 µM
[2] = molecular target: T1, Ubiquitin-activating enzyme e1, putative (Leishmania donovani (strain BPK282A1)) (UniProt E9BSI1); experiment: Leishmania donovani Ubiquitin Activating Enzyme (LdE1); type: functional; details: 30 µM
T1 sequence (whole entry): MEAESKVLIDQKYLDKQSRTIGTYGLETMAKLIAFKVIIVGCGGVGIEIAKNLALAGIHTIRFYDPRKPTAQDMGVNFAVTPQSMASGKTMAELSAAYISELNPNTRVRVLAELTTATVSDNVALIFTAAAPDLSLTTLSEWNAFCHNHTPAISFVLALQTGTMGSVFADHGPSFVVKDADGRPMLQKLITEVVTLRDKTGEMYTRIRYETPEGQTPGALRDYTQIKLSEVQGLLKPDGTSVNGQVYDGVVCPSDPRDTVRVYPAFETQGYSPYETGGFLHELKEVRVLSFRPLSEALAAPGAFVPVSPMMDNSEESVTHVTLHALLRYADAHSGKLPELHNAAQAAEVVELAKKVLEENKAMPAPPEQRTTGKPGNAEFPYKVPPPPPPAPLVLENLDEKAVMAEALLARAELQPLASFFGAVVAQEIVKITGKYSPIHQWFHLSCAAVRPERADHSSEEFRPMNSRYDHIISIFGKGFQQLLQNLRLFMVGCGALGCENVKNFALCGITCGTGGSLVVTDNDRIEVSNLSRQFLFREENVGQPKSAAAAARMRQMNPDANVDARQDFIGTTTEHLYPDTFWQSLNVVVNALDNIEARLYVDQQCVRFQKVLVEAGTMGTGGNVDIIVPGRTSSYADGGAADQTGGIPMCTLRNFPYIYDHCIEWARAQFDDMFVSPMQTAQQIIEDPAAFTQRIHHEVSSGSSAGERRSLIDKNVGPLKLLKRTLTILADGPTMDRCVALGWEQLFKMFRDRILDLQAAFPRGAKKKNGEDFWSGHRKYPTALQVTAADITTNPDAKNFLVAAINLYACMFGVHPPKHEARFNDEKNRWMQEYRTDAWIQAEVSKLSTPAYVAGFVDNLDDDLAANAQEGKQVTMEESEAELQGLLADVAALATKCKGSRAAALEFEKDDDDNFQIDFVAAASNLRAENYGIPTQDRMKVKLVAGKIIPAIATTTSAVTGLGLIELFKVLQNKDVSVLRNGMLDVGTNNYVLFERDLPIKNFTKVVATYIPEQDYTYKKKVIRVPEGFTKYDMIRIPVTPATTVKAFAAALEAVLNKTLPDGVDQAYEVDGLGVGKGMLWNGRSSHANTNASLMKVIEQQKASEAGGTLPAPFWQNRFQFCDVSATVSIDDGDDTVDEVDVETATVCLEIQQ

[3] = molecular target: T2, Aspartate--tRNA(Asp/Asn) ligase (Mycobacterium tuberculosis (strain ATCC 25618 / H37Rv)) (UniProt P9WFW3); experiment: Assay for Asp RNA synthetase-1 from Mycobacterium tuberculosis; type: functional; details: 30 µM; also: in the data most compounds retested in dose-response had high values
T2 sequence (whole entry): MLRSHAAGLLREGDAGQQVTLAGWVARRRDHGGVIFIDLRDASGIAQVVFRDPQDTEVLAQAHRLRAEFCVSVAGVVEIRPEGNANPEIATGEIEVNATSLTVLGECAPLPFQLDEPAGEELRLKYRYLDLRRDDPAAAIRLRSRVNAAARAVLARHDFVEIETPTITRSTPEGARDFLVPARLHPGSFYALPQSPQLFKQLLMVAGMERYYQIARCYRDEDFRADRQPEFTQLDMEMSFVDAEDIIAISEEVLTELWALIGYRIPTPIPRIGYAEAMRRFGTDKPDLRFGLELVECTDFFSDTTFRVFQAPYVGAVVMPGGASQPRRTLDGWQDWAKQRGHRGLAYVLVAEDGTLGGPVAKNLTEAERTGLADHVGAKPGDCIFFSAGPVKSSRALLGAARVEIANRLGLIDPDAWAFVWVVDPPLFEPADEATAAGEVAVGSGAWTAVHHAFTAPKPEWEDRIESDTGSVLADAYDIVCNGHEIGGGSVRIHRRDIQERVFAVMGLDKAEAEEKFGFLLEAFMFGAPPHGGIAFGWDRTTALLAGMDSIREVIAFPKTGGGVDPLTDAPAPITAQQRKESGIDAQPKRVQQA

[4] = molecular target: AMP-activated protein kinase, AMPK (Homo sapiens) (UniProt P54646+O43741+P54619+Q9UGJ0+Q9Y478+Q13131+Q9UGI9); experiment: AMP-dependent Kinase enzyme assay. An in vitro enzyme assay that detects ADP turnover that is directly proportional to AMPK activity. This uses naive AMPK that is activated during the assay with MK-8722; type: functional; details: 30 µM
[5] = molecular target: Sialic acid-binding Ig-like lectin 9 (Homo sapiens) (UniProt Q9Y336); experiment: Hs-Siglec9 ALPHAscreen SOP 20170721; details: 10 µM
Trypanosoma cruzi = experiment: Trypanosoma cruzi phosphomannomutase and mannose-1-phosphate guanylyltransferase assay; type: functional; details: 10 µM
[6] = molecular target: T3, Arginase-2, mitochondrial (Homo sapiens) (UniProt P78540); experiment: in vitro enzyme assay to detect the production of urea directly proportional to the activity of Arginase II; type: functional; details: 33.3 µM; also: in the data most compounds retested in dose-response had high values
T3 sequence (whole entry): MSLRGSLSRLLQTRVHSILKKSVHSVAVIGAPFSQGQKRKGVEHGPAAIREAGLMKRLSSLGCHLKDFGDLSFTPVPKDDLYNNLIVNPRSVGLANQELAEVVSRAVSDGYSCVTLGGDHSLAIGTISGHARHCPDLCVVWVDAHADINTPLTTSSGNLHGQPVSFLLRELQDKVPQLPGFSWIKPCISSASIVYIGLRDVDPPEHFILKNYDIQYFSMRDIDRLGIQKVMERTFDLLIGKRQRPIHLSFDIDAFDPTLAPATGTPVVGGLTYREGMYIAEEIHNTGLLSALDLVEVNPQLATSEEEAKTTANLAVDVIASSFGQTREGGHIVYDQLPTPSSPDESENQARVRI

[7] = molecular target: T4, Proteasome subunit beta (Trypanosoma cruzi) (UniProt O96673); experiment: Trypanosoma cruzi proteasome chymotrypsin-like activity (TcProtChymo) assay.; also: in the data most compounds retested in dose-response had high values; type: functional; details: 9.37 µM
T4 sequence (whole entry): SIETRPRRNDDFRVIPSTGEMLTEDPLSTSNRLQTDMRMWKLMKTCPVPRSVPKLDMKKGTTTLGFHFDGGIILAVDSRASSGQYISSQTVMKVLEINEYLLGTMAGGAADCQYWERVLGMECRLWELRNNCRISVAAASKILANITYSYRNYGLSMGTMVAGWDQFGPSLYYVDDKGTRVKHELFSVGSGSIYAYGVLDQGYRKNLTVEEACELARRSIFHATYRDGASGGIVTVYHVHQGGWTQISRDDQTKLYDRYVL

Homo sapiens = species: Homo sapiens; experiment: To identify inhibition of the IFN signalling (Jak-Stat) pathway via expression of an eGFP reporter gene under the control of an IFN-stimulated response element (ISRE) containing MxA promoter.; type: functional; details: 30 µM
[8] = molecular target: Shiga toxin 2 (Escherichia coli O157:H7) (UniProt P09385+P09386); experiment: E. coli 0.157:H7 Shiga Toxin SOP - stx2 screening assay; type: functional; details: 30 µM
[9] = molecular target: T5, Tyrosyl-tRNA synthetase, putative (Trypanosoma cruzi (strain CL Brener)) (UniProt Q4DSP6); experiment: Trypanosoma cruzi tyrosyl tRNA synthetase (TcYRS) _High Tyrosine SOP; type: functional; details: 30 µM; also: in the data most compounds retested in dose-response had high values
T5 sequence (whole entry): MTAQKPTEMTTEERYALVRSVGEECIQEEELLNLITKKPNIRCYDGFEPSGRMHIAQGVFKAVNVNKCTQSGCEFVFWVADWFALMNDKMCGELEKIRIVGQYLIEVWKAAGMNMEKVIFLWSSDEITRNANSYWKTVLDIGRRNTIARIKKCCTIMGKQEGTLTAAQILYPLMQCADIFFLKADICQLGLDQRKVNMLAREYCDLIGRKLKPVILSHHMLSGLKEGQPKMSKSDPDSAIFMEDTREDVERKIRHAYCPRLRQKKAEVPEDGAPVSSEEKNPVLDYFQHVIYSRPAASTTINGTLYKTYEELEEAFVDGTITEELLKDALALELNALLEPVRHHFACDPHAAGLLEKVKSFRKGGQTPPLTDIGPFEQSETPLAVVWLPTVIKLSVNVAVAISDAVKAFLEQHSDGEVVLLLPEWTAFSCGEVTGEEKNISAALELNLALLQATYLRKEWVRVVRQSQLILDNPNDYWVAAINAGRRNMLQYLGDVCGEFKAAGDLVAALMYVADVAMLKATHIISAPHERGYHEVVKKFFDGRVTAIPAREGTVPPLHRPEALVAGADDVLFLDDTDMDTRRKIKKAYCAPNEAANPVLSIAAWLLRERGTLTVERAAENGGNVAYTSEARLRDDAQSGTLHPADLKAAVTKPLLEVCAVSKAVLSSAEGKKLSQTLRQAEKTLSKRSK

[10] = molecular target: T5, Tyrosyl-tRNA synthetase, putative (Trypanosoma cruzi (strain CL Brener)); experiment: Trypanosoma cruzi tyrosyl tRNA synthetase (TcYRS) SOP; type: functional; details: 30 µM
[11] = molecular target: Chromo domain-containing protein 1 (Saccharomyces cerevisiae (strain ATCC 204508 / S288c) (Baker's yeast)) (UniProt P32657); experiment: ScCHD-1 Enzyme Inhibition Assay; type: functional; details: 30 µM; also: in the data most compounds retested in dose-response had high values
Chain of Chromo domain-containing protein 1 (Saccharomyces cerevisiae (strain ATCC 204508 / S288c) (Baker's yeast)) (P32657 whole entry, the tested form may be a part): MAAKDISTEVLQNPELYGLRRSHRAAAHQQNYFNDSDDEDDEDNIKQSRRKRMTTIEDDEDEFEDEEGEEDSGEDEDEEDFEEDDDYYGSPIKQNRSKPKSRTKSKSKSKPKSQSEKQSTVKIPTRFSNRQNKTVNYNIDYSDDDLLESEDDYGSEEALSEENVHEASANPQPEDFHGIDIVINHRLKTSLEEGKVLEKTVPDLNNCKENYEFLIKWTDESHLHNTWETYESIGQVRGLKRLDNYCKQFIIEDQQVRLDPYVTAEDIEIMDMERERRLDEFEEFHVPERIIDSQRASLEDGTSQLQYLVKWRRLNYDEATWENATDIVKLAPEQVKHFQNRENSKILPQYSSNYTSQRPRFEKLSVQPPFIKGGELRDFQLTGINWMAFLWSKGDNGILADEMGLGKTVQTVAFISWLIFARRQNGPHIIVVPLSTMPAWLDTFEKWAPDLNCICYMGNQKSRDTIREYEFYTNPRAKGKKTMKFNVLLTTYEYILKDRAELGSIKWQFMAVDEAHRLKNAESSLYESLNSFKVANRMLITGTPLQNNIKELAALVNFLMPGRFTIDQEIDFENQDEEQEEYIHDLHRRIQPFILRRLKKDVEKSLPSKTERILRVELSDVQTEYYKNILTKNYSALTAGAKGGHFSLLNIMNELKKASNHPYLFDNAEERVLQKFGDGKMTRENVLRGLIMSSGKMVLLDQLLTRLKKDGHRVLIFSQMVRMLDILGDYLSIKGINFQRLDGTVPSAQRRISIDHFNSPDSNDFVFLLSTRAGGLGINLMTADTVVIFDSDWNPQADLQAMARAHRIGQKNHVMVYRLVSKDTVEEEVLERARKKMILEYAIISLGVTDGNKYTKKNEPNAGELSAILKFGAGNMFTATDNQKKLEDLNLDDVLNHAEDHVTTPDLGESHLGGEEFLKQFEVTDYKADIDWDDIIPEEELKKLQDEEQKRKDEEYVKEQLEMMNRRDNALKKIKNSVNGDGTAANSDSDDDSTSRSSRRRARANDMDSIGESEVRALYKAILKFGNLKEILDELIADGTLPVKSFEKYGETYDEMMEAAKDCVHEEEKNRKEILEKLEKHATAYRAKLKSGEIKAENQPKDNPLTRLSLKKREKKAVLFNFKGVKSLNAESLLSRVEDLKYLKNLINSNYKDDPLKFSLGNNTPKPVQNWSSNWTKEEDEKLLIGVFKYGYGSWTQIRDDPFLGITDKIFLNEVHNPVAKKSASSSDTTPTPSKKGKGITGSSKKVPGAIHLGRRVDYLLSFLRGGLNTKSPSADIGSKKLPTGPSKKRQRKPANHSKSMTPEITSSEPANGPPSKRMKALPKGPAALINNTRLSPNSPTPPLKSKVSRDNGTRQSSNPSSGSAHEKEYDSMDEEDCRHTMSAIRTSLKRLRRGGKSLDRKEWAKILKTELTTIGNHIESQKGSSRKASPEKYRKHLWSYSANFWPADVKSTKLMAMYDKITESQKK

Chain of Sialic acid-binding Ig-like lectin 9 (Homo sapiens) (Q9Y336 whole entry): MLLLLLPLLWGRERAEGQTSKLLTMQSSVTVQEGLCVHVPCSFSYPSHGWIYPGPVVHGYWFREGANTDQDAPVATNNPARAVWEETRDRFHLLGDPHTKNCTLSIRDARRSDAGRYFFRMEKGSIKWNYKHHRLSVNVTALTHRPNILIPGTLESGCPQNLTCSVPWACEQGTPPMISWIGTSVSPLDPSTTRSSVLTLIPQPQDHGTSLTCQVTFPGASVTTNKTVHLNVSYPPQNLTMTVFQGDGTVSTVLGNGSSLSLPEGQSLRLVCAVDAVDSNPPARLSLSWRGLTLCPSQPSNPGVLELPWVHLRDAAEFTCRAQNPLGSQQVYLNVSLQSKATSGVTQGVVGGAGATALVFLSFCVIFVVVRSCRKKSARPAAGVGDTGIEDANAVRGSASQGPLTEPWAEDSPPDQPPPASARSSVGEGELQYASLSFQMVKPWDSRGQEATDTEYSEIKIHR
Chain of Protein translocase subunit SecA (Escherichia coli (strain K12)) (P10408 whole entry): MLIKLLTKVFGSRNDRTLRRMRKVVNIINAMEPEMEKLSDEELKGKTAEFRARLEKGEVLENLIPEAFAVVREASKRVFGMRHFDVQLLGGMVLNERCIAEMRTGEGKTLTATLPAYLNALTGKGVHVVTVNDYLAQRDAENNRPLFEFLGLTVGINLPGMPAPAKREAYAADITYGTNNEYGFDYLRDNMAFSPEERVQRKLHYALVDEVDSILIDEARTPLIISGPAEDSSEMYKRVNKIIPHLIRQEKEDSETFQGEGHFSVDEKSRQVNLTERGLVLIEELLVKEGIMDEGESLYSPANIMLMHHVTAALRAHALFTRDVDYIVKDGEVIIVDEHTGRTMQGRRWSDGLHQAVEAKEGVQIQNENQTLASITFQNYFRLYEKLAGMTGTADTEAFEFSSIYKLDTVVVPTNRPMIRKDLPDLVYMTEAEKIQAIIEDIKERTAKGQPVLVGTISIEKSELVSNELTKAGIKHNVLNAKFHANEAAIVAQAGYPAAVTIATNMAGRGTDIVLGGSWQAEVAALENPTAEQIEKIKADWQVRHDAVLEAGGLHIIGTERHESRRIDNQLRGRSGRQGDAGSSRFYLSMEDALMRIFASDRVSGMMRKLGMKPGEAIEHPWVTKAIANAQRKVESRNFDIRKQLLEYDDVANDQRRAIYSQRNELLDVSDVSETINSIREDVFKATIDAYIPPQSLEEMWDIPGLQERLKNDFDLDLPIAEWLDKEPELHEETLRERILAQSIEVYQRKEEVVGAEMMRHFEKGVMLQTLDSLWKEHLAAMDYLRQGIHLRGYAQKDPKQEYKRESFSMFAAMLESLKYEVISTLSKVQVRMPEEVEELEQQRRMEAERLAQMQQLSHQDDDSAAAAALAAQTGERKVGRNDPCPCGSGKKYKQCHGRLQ

## Cc1csc(CN2CCC[C@]3(C[C@H](Oc4ccccn4)CO3)C2)n1
[1]
  Percent Effect: 0.108%
[2]
  Percent Effect: 16.4%
[3]
  Percent Effect: 2.42%
[4]
  Percent Effect: -0.448%
[5]
  Percent Effect: 1.76%
Trypanosoma cruzi
  Percent Effect: 3.57%
[6]
  Percent Effect: 2.4%
[7]
  Percent Effect: 3.85%
Homo sapiens
  Percent Effect: 21.9%
[8]
  Percent Effect: -19.3%
[9]
  Percent Effect: 3.12%
[10]
  Percent Effect: 21%
[11]
  Percent Effect: -4.03%

## CN(C)C(=O)CN1CCN(C(=O)Cc2csc(-c3ncccn3)n2)CC1
[1]
  Percent Effect: -3.23%
[2]
  Percent Effect: 13.2%
[3]
  Percent Effect: -1.92%
[4]
  Percent Effect: -1.28%
[5]
  Percent Effect: 12%
Trypanosoma cruzi
  Percent Effect: -3.19%
[6]
  Percent Effect: 1.92%
[7]
  Percent Effect: 8.69%
Homo sapiens
  Percent Effect: 23.7%
[8]
  Percent Effect: 30%
[9]
  Percent Effect: 5.39%
[10]
  Percent Effect: 9.76%
[11]
  Percent Effect: -7.21%

## O=C([C@H]1C[C@H]2OCC[C@H]2N(Cc2ccncc2)C1)N1CCCCO1
[1]
  Percent Effect: -5.42%
[2]
  Percent Effect: 18.7%
[3]
  Percent Effect: 0.349%
[4]
  Percent Effect: -3.96%
[5]
  Percent Effect: -0.793%
Trypanosoma cruzi
  Percent Effect: 5.6%
[6]
  Percent Effect: -46.4%
[7]
  Percent Effect: 15.9%
Homo sapiens
  Percent Effect: -2.86%
[8]
  Percent Effect: -11.8%
[9]
  Percent Effect: 8.33%
[10]
  Percent Effect: 25%
[11]
  Percent Effect: -6.46%

## CCn1cc(CN2CCCN(C(=O)Cc3cccs3)CC2)cn1
[1]
  Percent Effect: -4.84%
[2]
  Percent Effect: 22.8%
[3]
  Percent Effect: -2.8%
[4]
  Percent Effect: -10.6%
[5]
  Percent Effect: 3.48%
Trypanosoma cruzi
  Percent Effect: 6.52%
[6]
  Percent Effect: -0.76%
[7]
  Percent Effect: 15.6%
Homo sapiens
  Percent Effect: -4.27%
[8]
  Percent Effect: -21.2%
[9]
  Percent Effect: 10.3%
[10]
  Percent Effect: 29.1%
[11]
  Percent Effect: -8.38%

## Cc1n[nH]c2c1C(c1cnn(C)c1)SCC(=O)N2 (configuration not stated)
[1]
  Percent Effect: -5.19%
[2]
  Percent Effect: 1.33%
[3]
  Percent Effect: -2.64%
[4]
  Percent Effect: 11.3%
[5]
  Percent Effect: 3.08%
Trypanosoma cruzi
  Percent Effect: -2.16%
[6]
  Percent Effect: -11.4%
[7]
  Percent Effect: 11.8%
Homo sapiens
  Percent Effect: 6.26%
[8]
  Percent Effect: -3.86%
[9]
  Percent Effect: 3.17%
[10]
  Percent Effect: 12.8%
[11]
  Percent Effect: -9.44%

## Cc1cc(CN2C[C@@H]3COC[C@]3(CNC(=O)c3ccno3)C2)no1
[1]
  Percent Effect: -5.72%
[2]
  Percent Effect: 2.7%
[3]
  Percent Effect: 6.65%
[4]
  Percent Effect: 2.65%
[5]
  Percent Effect: 4.53%
Trypanosoma cruzi
  Percent Effect: 0.293%
[6]
  Percent Effect: 8.6%
[7]
  Percent Effect: 13.1%
Homo sapiens
  Percent Effect: -16.8%
[8]
  Percent Effect: -2.33%
[9]
  Percent Effect: 3.24%
[10]
  Percent Effect: 5.13%
[11]
  Percent Effect: 1.22%

## COc1cccc(CNC(C)Cn2cccn2)c1OC (configuration not stated)
[1]
  Percent Effect: -0.666%
[2]
  Percent Effect: 2.6%
[3]
  Percent Effect: 6.86%
[4]
  Percent Effect: 1.22%
[5]
  Percent Effect: 3.25%
Trypanosoma cruzi
  Percent Effect: -0.749%
[6]
  Percent Effect: 1.42%
[7]
  Percent Effect: 2.37%
Homo sapiens
  Percent Effect: 7.27%
[8]
  Percent Effect: 0.638%
[9]
  Percent Effect: 1.94%
[10]
  Percent Effect: 0%
[11]
  Percent Effect: -2.46%

## CCOCC(O)CN1CCN(C(=O)Cc2ccc(C)nc2)CC1 (configuration not stated)
[1]
  Percent Effect: -0.896%
[2]
  Percent Effect: 18.4%
[3]
  Percent Effect: -0.811%
[4]
  Percent Effect: 1.93%
[5]
  Percent Effect: 7.02%
Trypanosoma cruzi
  Percent Effect: -3.38%
[6]
  Percent Effect: 3.83%
[7]
  Percent Effect: 15.9%
Homo sapiens
  Percent Effect: 10.3%
[8]
  Percent Effect: 27%
[9]
  Percent Effect: 11.3%
[10]
  Percent Effect: 17.1%
[11]
  Percent Effect: -5.52%

## c1cncc(COC[C@H]2CC[C@H]3[C@H](CCN3Cc3cccs3)O2)c1
[1]
  Percent Effect: -1.85%
[2]
  Percent Effect: 13.3%
[3]
  Percent Effect: 6.9%
[4]
  Percent Effect: 3.86%
[5]
  Percent Effect: 2.88%
Trypanosoma cruzi
  Percent Effect: -0.197%
[6]
  Percent Effect: 3.5%
[7]
  Percent Effect: 22.8%
Homo sapiens
  Percent Effect: 3.65%
[8]
  Percent Effect: -13.6%
[9]
  Percent Effect: 7.45%
[10]
  Percent Effect: 14.1%
[11]
  Percent Effect: -5.4%
